Compound activity (PubChem)
In the library only some 6.1% were active in any assay of this set; here they are far more common.
D1 potentiator: human D1 dopamine receptor positive modulation | P21728 | HEK293 TREx D1 cells, calcium flux, dopamine EC20 potentiation | potentiation, % at 10 µM | hit rate 0.036% among 360,000 | AID 504651; in the data active = potentiation above about 30%; note: 0% is about no effect
Target sequence (P21728 whole entry, looked up): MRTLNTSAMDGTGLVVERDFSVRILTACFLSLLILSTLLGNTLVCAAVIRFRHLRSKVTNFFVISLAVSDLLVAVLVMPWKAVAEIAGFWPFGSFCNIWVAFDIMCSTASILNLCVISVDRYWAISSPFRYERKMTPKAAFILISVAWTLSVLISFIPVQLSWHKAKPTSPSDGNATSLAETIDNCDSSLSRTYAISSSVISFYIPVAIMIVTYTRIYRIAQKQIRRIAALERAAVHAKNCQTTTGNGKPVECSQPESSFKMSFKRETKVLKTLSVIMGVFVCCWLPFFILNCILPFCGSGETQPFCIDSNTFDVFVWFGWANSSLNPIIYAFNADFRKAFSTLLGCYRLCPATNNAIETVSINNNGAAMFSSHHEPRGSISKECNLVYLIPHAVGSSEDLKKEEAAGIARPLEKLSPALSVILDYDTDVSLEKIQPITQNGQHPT
D1 ag: activates the human D1 dopamine receptor; AID 504660; hit rate 1% among 360,000; activation, % at 2 µM; P21728; HEK293 T-REx D1 cells, calcium flux, agonist mode; in the data active = activation above about 30%; note: 0% is about no effect
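Inducible HEK293 T-REx D1 cells, force-coupled to calcium signalling, were plated at 4000 cells/well with tetracycline and held overnight at 30 C. After no-wash calcium dye loading, compound-evoked calcium rise over 180 s flagged agonists.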
D1 antagonist: antagonists of human D1 dopamine receptor | HEK293 TREx D1 cells, calcium flux, dopamine EC80; stronger effect = lower value | hit rate 3.2% among 360,000 | activity change, negative = inhibition, % at 10 µM | P21728; in the data active = activity change below about -30%; note: % is set by controls: 0 for no effect and ±100 for the full control effect
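Calcium flux readout: force-coupled, inducible Hek293 Trex D1 line, cells induced overnight at 30 C with tetracycline, dye-loaded 30–90 min at RT. Antagonism scored against EC80 dopamine challenge given 180 s after compound.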
DRD3 agonist: D3 dopamine receptor (human) agonism | hit rate 0.58% among 410,000 | max activation, % | D3R DiscoveRx beta-arrestin cells, luminescence, 90 min | P35462 | AID 652048; in the data active = max activation above about 30%; note: 0% is about no effect
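Agonist-mode cell screen: cells plated at 1500/well and incubated overnight at 37 °C, then exposed to library compounds for 90 min at 37 °C. Detection reagent was added for 30–60 min at room temperature, and luminescence was read.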
D3 antag: blocks the human D3 dopamine receptor; max response, negative = inhibition, %; hit rate 2.5% among 360,000; D3R cells, DiscoveRx beta-arrestin luminescence, antagonist mode; stronger effect = lower value; P35462; in the data active = max response below about -50%; note: % is set by controls: 0 for no effect and ±100 for the full control effect
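Cells expressing the human receptor were seeded at 1500 cells/well, incubated overnight at 37 degrees C in 5% CO2, then exposed to library compounds with dopamine controls for 90 minutes at 37 degrees C before luminescent detection.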
* marks the source's active call; other numbers are inactive results; u = inconclusive; x = not tested or not shown; ! = not active in a repeat.

SMILES | D1 potentiator | D1 ag | D1 antagonist | DRD3 agonist | D3 antag
C=CC(=O)Nc1ccc(CN2C(=O)N(c3c(Cl)c(OC)cc(OC)c3Cl)Cc3cnc(NCCCCN(CC)CC)nc32)cc1 | x | x | x | -36 | -65*
O=C(Nc1ccncc1)c1ccc(-c2ccccc2)cc1 | -13 | 18 | -39* | 1 | 12
CCc1cc(=O)oc2c(C)c(OCC(=O)NCC3CCC(C(=O)O)CC3)ccc12 (centres undefined) | -13 | 3 | -66* | 26 | 14
NC(=O)CSc1nnc2sc3ccccc3n12 | 32* | 1 | -15 | 6 | 22
COc1ccc(-c2noc(N3CCC(C(=O)Nc4ccccc4F)CC3)n2)cc1 | -10 | -1 | 1 | 1 | 1
CN(CC(=O)Nc1ccc(S(=O)(=O)N2CCCC2)cc1)Cc1c(F)cccc1Cl | -4 | 11 | -32* | -6 | -11
COc1ccc(N=Nc2nc3ccc(Br)cc3n2C)cc1 | 1 | 343* | 24 | -4 | -22
NC1=NC(=Nc2ccc(Cl)cc2)c2ccccc21 | -14 | 1 | -41* | -3 | -1
CSc1ccc(CNC(=O)c2cc3cc(S(=O)(=O)N4CCCCC4)ccc3n2C)cc1 | -3 | 4 | 14 | 8 | x
O=C(c1ccccc1Cl)N(Cc1ccco1)c1ccccn1 | 0 | 0 | -2 | 8 | x
COc1ccc(Nc2nc3ccccc3s2)cc1 | 5 | 0 | -38* | -1 | 12
CCOC(=O)c1cn(CC(=O)Nc2ccccc2C(=O)OCC)nn1 | 2 | -2 | 5 | -6 | -72*
Cc1cccc(C)c1NC(=O)c1nc(SC(C)C)ncc1Cl | 2 | 0 | 18 | 45* | x
O=C(NCNC(=O)c1ccccc1)c1ccccc1 | -5 | 1 | -19 | -14 | -15
O=C(OCC(=O)c1cccs1)c1ccc(NC(=O)c2ccco2)cc1 | -10 | 7 | -33* | -7 | 28
CC1=C(SCc2ccccc2)C(=O)c2ccccc2C1=O | x | x | x | -15 | -89*
Cc1ccc2nc(C)c(C(=O)N/N=C/c3ccc(N4CCOCC4)cc3)cc2c1 | -7 | 3 | 14 | 31* | -6
O=C(NCCC1=CCCCC1)C(=O)NCc1ccncc1 | 8 | 0 | -9 | 2 | 10
Cc1ccc(OCCCCN2CCCC(C)C2)c([N+](=O)[O-])c1 (centres undefined) | -12 | 3 | x | -18 | -80*
CCO[C@H]1OC(C(=O)N2CCCCCCC2)=C[C@@H](c2ccccc2)[C@@H]1CCCO | -3 | -4 | 5 | 7 | 6
CCOc1ccc(-n2c(=O)c3c(C)c(C)sc3n(CC(=O)N(CC)Cc3ccccc3)c2=O)cc1 | 1 | 2 | -15 | 9 | x
CCC(C)(C)NC(=O)C1CCN(S(=O)(=O)c2ccc3c(c2)CCCN3C(C)=O)CC1 | -4 | -1 | -6 | 0 | x
CCOc1ccc(-c2nnc3ccc(SCC(=O)Nc4nc5ccccc5s4)nn23)cc1 | -10 | 0 | 8 | 1 | 3
COCCCNC(=O)CC[C@H]1O[C@@H](n2cnc3c(NC(=O)c4ccccc4)ncnc32)[C@H](O)[C@@H]1O | x | x | x | 5 | 9
CCCCNS(=O)(=O)c1ccc2nc(-c3cccnc3)cc(C(=O)NCCC)c2c1 | -5 | -1 | -2 | 6 | x
SMILES | D1 potentiator | D1 ag | D1 antagonist | DRD3 agonist | D3 antag
COC(=O)c1ccc(Oc2ccc(C(F)(F)F)cn2)cc1 | -3 | 1 | -4 | 4 | 3
CC(C)c1ccc(NC(=O)Cn2c(=O)oc3cc(S(=O)(=O)N4CCCC4)ccc32)cc1 | -3 | 4 | -36* | -9 | x
CC(O)[C@H]1CC[C@H]2[C@@H]3CC[C@@H]4C[C@@H](O)CC[C@]4(C)[C@H]3CC[C@]12C (some centres undefined) | x | x | x | 13 | x
CCCCn1cc(S(=O)(=O)c2ccc(C)cc2)c(=O)c2cc(F)c(N3CCCCC3)cc21 | 1 | 71* | 12 | 9 | x
Cc1ccc(S(=O)(=O)c2nc(-c3ccco3)oc2SCc2ccc(F)cc2)cc1 | 1 | 17 | -3 | -5 | x
CCCCCCCCCCCCCCCCCC(=O)OCCO | x | x | x | -10 | x
Nc1nnc(CC(=O)N/N=C/c2cc([N+](=O)[O-])cc(Br)c2O)s1 | x | 6 | 7 | -19 | -109*
O=c1cc[nH]c2ccc(OC(F)(F)F)cc12 | 0 | 4 | 5 | 11 | 13
CSc1nccc(Oc2cccc(C#N)c2)n1 | -10 | 2 | -33* | -7 | -6
COc1ccccc1CN1CCCC(N2CCN(c3ccccc3OC)CC2)C1 (centres undefined) | -8 | 6 | -50* | -16 | -10
Cc1ccc(Oc2ccc(S(=O)(=O)Nc3ccc(C(=O)O)cc3)cc2)cc1 | -4 | 2 | -42* | -10 | 1
COc1ccc(CNC(=O)c2nc(S(=O)(=O)Cc3ccccc3)ncc2Cl)cc1 | -6 | 6 | -37*! | -5 | -97*
Cc1coc2cc3oc(=O)c(CCC(=O)N[C@@H](CCCNC(N)=O)C(=O)O)c(C)c3cc12 | -2 | 3 | -10 | -3 | -14
COc1cc(OC)c(N(C)C(=O)c2cn(C)c(=O)c3cc(OC)c(OC)cc23)cc1Cl | 2 | 0 | 0 | 0 | -1
C=CCN1C2CCCC1CC(NC(=S)Nc1ccc(Cl)cc1)C2 (centres undefined) | -1 | 23 | -84* | -9 | 3
CCOc1ccc2[nH]c(=O)c(CN(Cc3cccs3)Cc3nnnn3C(C)(C)C)cc2c1 | 0 | 1 | -30* | 5 | -11
CC(O)CNCCCOc1cccc(Oc2ccccc2)c1 (centres undefined) | -6 | 9 | 6 | -6 | u
c1ccc(CCNc2ccnc3cc4ccccc4cc23)cc1 | -17 | 34* | -82* | -6 | -12
CCCc1ccc(/C=C2\C(=O)c3ccccc3C(O)=C2C(=O)OCC)cc1 | -1 | 4 | -15 | x | x
CCSc1ncc(Cl)c(C(=O)Nc2ccc(S(=O)(=O)N3CCC(C)CC3)cc2)n1 | 1 | 2 | -3 | -11 | x
COC(=O)C[C@H]1CC[C@@H](NC(=O)c2ccncc2)[C@@H](CO)O1 | x | x | x | -7 | -12
COc1ccc(NC(=O)CSc2nc(-c3ccc(C)cc3)cc(C(F)(F)F)c2C#N)cc1 | -7 | 5 | -41* | 0 | 13
COc1cc2c(cc1OC)n(CC(=O)c1ccc(F)cc1)c(=O)n1nc(CCn3nc(C)cc3C)nc21 | 0 | 0 | 17 | -4 | x
CN1/C(=C\C=C(/C#N)C(=O)Nc2ccc(Cl)cc2)C(C)(C)c2ccccc21 | -5 | 81* | 3 | 7 | 24
COc1cc(C(C)=O)ccc1OCc1cn(CC(=O)c2ccc(O)cc2)nn1 | x | x | x | 3 | -72*
O=C(CNC(=O)c1ccccc1Br)N/N=C/c1ccccc1O | -7 | 1 | -3 | 4 | 13
CNC(=S)N1CCN(C(=O)C2CCCO2)CC1 (centres undefined) | -3 | 5 | 12 | 6 | 7
